Screening results deposited in PubChem by National Center for Advancing Translational Sciences (NCATS).
ALDH1A1 inh-1: qHTS Assay for Inhibitors of Aldehyde Dehydrogenase 1 (ALDH1A1). Aldehyde dehydrogenase 1A1 (Homo sapiens), P00352. Purified ALDH1A1, NADH fluorescence, propionaldehyde substrate. Potency, µM (series often up to 75.3 µM), without a hit: at the top dose activity, negative = inhibition, most hits filed as inhibitors. 220,000 compounds, 7.3% hits; active = well fitted inhibition curve with a large enough effect, not every such curve was filed as active; inconclusive = small, poorly fitted or top-dose-only effect, or another doubt; inactive = no such curve, though single readings can be large or run the other way;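 note: potency is the fitted concentration of half-maximal effect; plate controls were no enzyme wells and a reference inhibitor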
HPGD block: qHTS Assay for Inhibitors of HPGD (15-Hydroxyprostaglandin Dehydrogenase) | 15-hydroxyprostaglandin dehydrogenase [NAD(+)] (Homo sapiens), P15428 | purified HPGD, NADH fluorescence kinetic, PGE2 substrate | Potency, µM, for the others: at the top dose activity change, negative = inhibition, actives largely listed as inhibitors | 150,000 compounds, 4.3% hits | AID 894, 2007; active = well fitted inhibition curve with a large enough effect, not every such curve was filed as active; inconclusive = small, poorly fitted or top-dose-only effect, or another doubt; inactive = no such curve, though single readings can be large or run the other way; note: potency is the fitted concentration of half-maximal effect; % is set by controls: 0 for no effect and ±100 for the full control effect
Target sequence (P15428 whole entry, looked up): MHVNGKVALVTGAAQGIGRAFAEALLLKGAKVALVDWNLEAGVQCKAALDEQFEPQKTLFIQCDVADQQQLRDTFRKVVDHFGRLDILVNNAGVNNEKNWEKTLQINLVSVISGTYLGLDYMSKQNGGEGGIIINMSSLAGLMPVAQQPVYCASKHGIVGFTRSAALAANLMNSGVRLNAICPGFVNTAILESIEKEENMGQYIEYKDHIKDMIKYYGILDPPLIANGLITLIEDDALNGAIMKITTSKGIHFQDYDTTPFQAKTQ
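NADH formation kinetics: reaction with 30 uM PGE2 and 1 mM NAD+ (final), 20 nM enzyme, Tris-HCl pH 8 with Tween 20, after 15 min compound preincubation at room temperature. Fluorescence change, last versus first of five reads.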
LMNA splice mod: qHTS Assay for Modulators of Lamin A Splicing. HeLa LMNA splicing GFP/RFP minigene ratio, 48 h. Potency, µM (doses to about 46.1 µM), without a hit: at the highest dose ratio change, negative = inhibition, usual class: inhibitors. 200,000 compounds, 0.01% hits. AID 1487, 2009; active = well fitted inhibition curve with a large enough effect in the signal ratio, with a control signal flat, not every such curve was filed as active; inconclusive = small, poorly fitted or top-dose-only effect, or effect the other way, or a change in a side signal; the % refers to the signal ratio; note: potency is the fitted concentration of half-maximal effect; % is set by controls: 0 for no effect and ±100 for the full control effect
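S3 HeLa cells stably expressing lamin A-EGFP splicing minigene plus DsRed2, 600 cells/well, 48 h compound exposure at 37C. Laser-scanning cytometry; analysed as GFP (500-530 nm)/RFP (575-640 nm) total intensity ratio; 0.5% DMSO vehicle.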
HTT ATP protect: qHTS Multiplex Assay to Identify Dual Action Probes in a Cell Model of Huntington: Cytoprotection (ATP); PC12 HTT-Q103 induced, cytoprotection, ATP luminescence, 40 h; Potency, µM (highest dose often 56.4 µM), for inactives: cytoprotection (ATP increase), actives largely listed as activators; 230,000 compounds, 0.14% hits; AID 1471, 2008; note: potency is the fitted concentration of half-maximal effect; % of control where 0% means no effect; nearly all actives have a fitted effect of over 45% in size
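PC12 cells stably carrying ecdysone-inducible Htt exon 1 (Q103)–GFP were induced with 100 nM tebufenozide (final) alongside library compounds in a dose series. Cytoprotection was scored as retained ATP by ATPlite luminescence.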
HTT aggregate: qHTS Multiplex Assay to Identify Dual Action Probes in a Cell Model of Huntington: Aggregate Formation (GFP); PC12 HttQ103-GFP aggregates, Acumen cytometry, 40 h; Potency, µM (doses to about 46.1 µM), for inactives: at the highest dose activity change, negative = inhibition, usual class: inhibitors; 220,000 compounds, 1.1% hits; note: potency is the fitted concentration of half-maximal effect; % is set by controls: 0 for no effect and ±100 for the full control effect; nearly all actives have a fitted effect of over 60% in size
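PC12 cells with ecdysone-inducible HTT exon1 Q103-GFP, induced by 100 nM tebufenozide, given compounds in a concentration series. GFP aggregates (1–25 um, 6 SD above background) counted in lysates by laser-scanning cytometry, 488 nm excitation.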
HPGD inh cf: Confirmation qHTS Assay for Inhibitors of HPGD (15-Hydroxyprostaglandin Dehydrogenase); 90 compounds, 90% hits; shares compounds with HPGD block; recombinant HPGD, NADH fluorescence, PGE2 substrate; Potency, µM (series often up to 57.1 µM), for the others: top-dose activity change, negative = inhibition, actives largely listed as inhibitors; calls by dose curve
ALDH1A1 inh-2: Inhibitors of Aldehyde Dehydrogenase 1 (ALDH1A1): Followup Confirmation and Counterscreen. Potency, µM (doses to about 57.1 µM), without a hit: top-dose activity change, negative = inhibition, hits mostly inhibitors. purified ALDH1A1, NADH fluorescence, propionaldehyde/NAD+. 90 compounds, 90% hits. shares compounds with ALDH1A1 inh-1; calls by dose curve
An asterisk follows results filed as active; [ ] = dose if it differs, or a comment. Most compounds without a hit are left out; they make up all but 8.8% or so of the library. Unless noted, calls come from the whole dose curve; as a rule, active = well fitted curve in the direction sought with a large enough effect; inconclusive = small, poorly fitted or top-dose-only effect, or another doubt; inactive = no such curve, though single readings can be large; an effect the other way counts as inactive or inconclusive.

For C/C(=N/NC(=O)CNC(=O)c1ccccn1)c1ccc([N+](=O)[O-])cc1 the results were ALDH1A1 inh-1 inconclusive, HTT ATP protect -23% and HTT aggregate -7%.
`CCOC(=O)c1c(NC(=S)Nc2ccc(OC)cc2)sc2c1CCC2` gave ALDH1A1 inh-1 inconclusive, HPGD block -21%, LMNA splice mod -10%, HTT ATP protect 9%[10 µM] and HTT aggregate -6%.
Screening C/C(=N\NC(=O)c1ccccc1[N+](=O)[O-])c1ccc(Br)s1 returned ALDH1A1 inh-1 3%, LMNA splice mod 11%[46 µM], HTT ATP protect inconclusive and HTT aggregate 22%.
`COc1ccc(C2=NOC3(CC(=O)N(c4ccc(F)cc4)C3=O)C2)cc1` (configuration not stated) gave HTT ATP protect -2%[10 µM] and HTT aggregate -15%[9.22 µM].
`COc1ccc2c(c1)C(=O)[C@H](OC(=O)NS(=O)(=O)c1ccc(C)cc1)[C@@H](c1ccc(OC)c(Br)c1)O2` gave ALDH1A1 inh-1 inconclusive, HPGD block -9% and HTT ATP protect -29%.
`O=c1c2ccccc2sn1-c1ccccc1` gave ALDH1A1 inh-1 4.5µM*, HPGD block 0.56µM*, LMNA splice mod -12%, HTT ATP protect -57%, HTT aggregate -33% and HPGD inh cf 0.45µM*.
`COc1ccc(S(=O)(=O)NCC2CCCN(C(=O)c3sccc3C)C2)cc1` (configuration not stated) gave ALDH1A1 inh-1 0.18µM*, LMNA splice mod inconclusive, HTT ATP protect 4%[10 µM], HTT aggregate 4%[9.22 µM] and ALDH1A1 inh-2 0.089µM*.
`O=C(CSc1nc(-c2ccccc2)nn1C(=O)c1ccccc1)Nc1cccc([N+](=O)[O-])c1` gave ALDH1A1 inh-1 22µM*, HPGD block 1.3µM*, LMNA splice mod 19%, HTT ATP protect -10%, HTT aggregate 5% and HPGD inh cf 2.5µM*.
Cc1ccc(S(=O)(=O)NCc2ccc(C(=O)N3CCc4ccccc4C3)cc2)cc1 was read as ALDH1A1 inh-1 inconclusive, HPGD block 1.4µM*, LMNA splice mod inconclusive, HTT ATP protect -13%[10 µM], HTT aggregate inconclusive and HPGD inh cf 2.2µM*.
`Cc1ccc(C)c(S(=O)(=O)Nc2cc(SCC(=O)O)c(O)c3ccccc23)c1` gave ALDH1A1 inh-1 25µM*, HPGD block 0.89µM*, LMNA splice mod inconclusive, HTT ATP protect -2%[10 µM], HTT aggregate -18% and HPGD inh cf 0.4µM*.
For COc1ccc(Oc2ncc3nc(-c4cc(F)cc(F)c4)c(=O)n(C[C@H]4CCCO4)c3n2)cc1 the results were ALDH1A1 inh-1 inconclusive, LMNA splice mod inconclusive and HTT ATP protect 6%.
Screening CC(C)(C)C(=O)N1CCN(c2ccc([N+](=O)[O-])c(NCc3cccnc3)c2)CC1 returned ALDH1A1 inh-1 inconclusive, LMNA splice mod 12%[46 µM], HTT ATP protect -13%[10 µM] and HTT aggregate 7%.
For Cc1ccc(CN(c2ccc(C(=O)N3CCc4ccccc4C3)cc2)S(C)(=O)=O)cc1 the results were ALDH1A1 inh-1 12%, HPGD block inconclusive, LMNA splice mod inconclusive, HTT ATP protect -19%, HTT aggregate -24% and HPGD inh cf 11µM*.
